Assay results published in publication PMC4336329 (PLoS ONE, 2015).
The campaign covered roughly 310,000 compounds. About 14,000 (4.5%) showed an effect of 50% or more. The effect is printed as a negative number. Shown is part of a subset that was picked to be rich in strong results.

What follows are compounds tested against human ether-à-go-go-related gene (hERG) potassium channel (human, UniProt Q12809) (assay: primary screen, population patch clamp on CHO cells stably expressing hERG; higher = less effect of the substance).
Sequence of human ether-à-go-go-related gene (hERG) potassium channel (Q12809 whole entry, looked up): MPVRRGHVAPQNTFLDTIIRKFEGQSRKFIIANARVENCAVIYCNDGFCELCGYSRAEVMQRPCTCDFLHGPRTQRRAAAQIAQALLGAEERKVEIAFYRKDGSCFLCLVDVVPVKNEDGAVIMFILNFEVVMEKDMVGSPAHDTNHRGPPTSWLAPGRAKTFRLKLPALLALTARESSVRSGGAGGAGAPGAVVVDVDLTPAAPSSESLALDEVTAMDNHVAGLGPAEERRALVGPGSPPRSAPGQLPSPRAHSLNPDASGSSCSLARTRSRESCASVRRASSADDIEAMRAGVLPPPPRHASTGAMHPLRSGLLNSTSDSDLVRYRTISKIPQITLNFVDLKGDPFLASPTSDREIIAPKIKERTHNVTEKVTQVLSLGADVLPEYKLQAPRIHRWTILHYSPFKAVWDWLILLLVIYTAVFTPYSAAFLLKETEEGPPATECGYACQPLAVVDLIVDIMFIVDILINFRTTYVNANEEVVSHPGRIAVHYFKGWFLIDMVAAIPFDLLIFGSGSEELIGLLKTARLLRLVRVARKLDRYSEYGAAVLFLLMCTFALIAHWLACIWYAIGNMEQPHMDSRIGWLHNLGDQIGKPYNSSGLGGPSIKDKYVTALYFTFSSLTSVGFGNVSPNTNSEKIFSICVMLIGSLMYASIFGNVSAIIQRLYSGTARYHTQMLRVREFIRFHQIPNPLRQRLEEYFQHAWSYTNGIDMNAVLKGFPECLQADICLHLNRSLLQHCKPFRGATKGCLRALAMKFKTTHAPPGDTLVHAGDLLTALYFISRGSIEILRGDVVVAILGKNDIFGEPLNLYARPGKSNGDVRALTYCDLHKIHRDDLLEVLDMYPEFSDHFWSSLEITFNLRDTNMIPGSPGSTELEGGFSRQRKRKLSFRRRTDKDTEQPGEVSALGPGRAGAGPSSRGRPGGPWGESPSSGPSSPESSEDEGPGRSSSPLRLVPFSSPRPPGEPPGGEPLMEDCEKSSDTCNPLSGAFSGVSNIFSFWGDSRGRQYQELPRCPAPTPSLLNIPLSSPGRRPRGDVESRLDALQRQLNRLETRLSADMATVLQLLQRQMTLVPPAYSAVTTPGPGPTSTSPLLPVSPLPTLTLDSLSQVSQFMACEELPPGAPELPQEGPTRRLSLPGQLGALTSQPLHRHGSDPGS
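Further: peak tail current of the secondary pulse compared with the same well before compound.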

**Q.** How did the “hERG current change (%, negative = inhibition) at 10uM” value turn out when `Cc1cccc(N(CC(=O)NCCSCc2ccccc2)S(C)(=O)=O)c1` was run?
**A.** 26.5%

**Q.** `CC(C)CC(COCc1ccc(Cl)cc1)N1CCN(C(=O)c2cccc(C(F)(F)F)c2)CCC1=O` (centres unmarked) was tested. Which “hERG current change (%, negative = inhibition) at 10uM” value did it give?
**A.** -38.1%

**Q.** Which “hERG current change (%, negative = inhibition) at 10uM” value does the source give for `O=C(Cc1ccccc1)NNC(=O)c1ccccc1C(=O)O` here?
**A.** -5.66%

**Q.** With `CCC(=O)N1CCc2cc(Br)cc(S(=O)(=O)N3CCCCCC3)c21` as the compound, how does the “hERG current change (%, negative = inhibition) at 10uM” value read?
**A.** -28.6%

**Q.** How did the “hERG current change (%, negative = inhibition) at 10uM” value turn out when `CC(C)N1C(=O)S/C(=C/c2cccnc2)C1=O` was run?
**A.** 8.88%

**Q.** How did the “hERG current change (%, negative = inhibition) at 10uM” value turn out when `Cc1nc2ccc(Br)cn2c1NC(C)(C)C` was run?
**A.** -20.9%

**Q.** For `Cn1ccnc1C1CCCCN1Cc1nc(-c2ccc3c(c2)OCO3)no1` (centres unmarked), which “hERG current change (%, negative = inhibition) at 10uM” value is on record?
**A.** -7.65%

**Q.** How did the “hERG current change (%, negative = inhibition) at 10uM” value turn out when `COc1ccccc1NC(=O)CN1CCN(CC(=O)Nc2ccc(F)cc2)CC1` was run?
**A.** -79.2%

**Q.** With `CCOC(=O)c1c(NC(=O)C2CCCO2)sc(C(=O)OC(C)(C)C)c1C` (centres unmarked) as the compound, how does the “hERG current change (%, negative = inhibition) at 10uM” value read?
**A.** 9.29%

**Q.** How did the “hERG current change (%, negative = inhibition) at 10uM” value turn out when `CCC(=O)N1CCN(c2ccc(NC(=O)COc3cccc(C)c3C)cc2)CC1` was run?
**A.** -12%

**Q.** `CC(=O)N1CCN(c2ccccc2NC(=O)c2ccc(Br)o2)CC1` was tested. Which “hERG current change (%, negative = inhibition) at 10uM” value did it give?
**A.** -54.4%

**Q.** Which “hERG current change (%, negative = inhibition) at 10uM” value does the source give for `COc1ccccc1CNS(=O)(=O)c1ccc2c(c1)NC(=O)CS2` here?
**A.** -1.59%

**Q.** Which “hERG current change (%, negative = inhibition) at 10uM” value does the source give for `Fc1ccc(NC(=S)NC2CCN(Cc3ccccc3)CC2)cc1` here?
**A.** -30%

**Q.** For `O=C(c1ccccc1)c1ccc(OCC(O)CN2CCCCC2)cc1` (centres unmarked), which “hERG current change (%, negative = inhibition) at 10uM” value is on record?
**A.** -39.9%

**Q.** For `CCCCCNCc1ccc(OCc2ccc(Cl)nc2)c(OC)c1`, which “hERG current change (%, negative = inhibition) at 10uM” value is on record?
**A.** -45.8%

**Q.** With `O=C(CCNC(=O)c1ccco1)NCCc1ccc(Cl)cc1` as the compound, how does the “hERG current change (%, negative = inhibition) at 10uM” value read?
**A.** -1.83%

**Q.** For `COc1cccc(-c2nc(-c3ccccn3)no2)c1OC`, which “hERG current change (%, negative = inhibition) at 10uM” value is on record?
**A.** 0.968%

**Q.** Which “hERG current change (%, negative = inhibition) at 10uM” value does the source give for `Cc1ccc(NC(=O)CN2CCN(Cc3ccccc3)CC2)cc1F` here?
**A.** -71.2%

**Q.** How did the “hERG current change (%, negative = inhibition) at 10uM” value turn out when `CN1CCN(S(=O)(=O)c2ccc(NC(=S)NC(=O)C(C)(C)C)cc2)CC1` was run?
**A.** 1.03%

**Q.** For `CCN(CC)CC(=O)Nc1ccc(-c2nc3cc(NC(=O)CN(CC)CC)ccc3o2)cc1`, which “hERG current change (%, negative = inhibition) at 10uM” value is on record?
**A.** -18.1%

**Q.** `COc1ccccc1N1CCN(C2CCN(S(=O)(=O)c3ccc(C)cc3)CC2)CC1` was tested. Which “hERG current change (%, negative = inhibition) at 10uM” value did it give?
**A.** -36.4%

**Q.** How did the “hERG current change (%, negative = inhibition) at 10uM” value turn out when `Cn1c(=O)cc(SCC(=O)NCCCN2CCN(c3ccccc3F)CC2)c2ccccc21` was run?
**A.** -55.5%

**Q.** `Nc1nc2ccccc2n1/N=C/c1ccc(-c2ccccc2)o1` was tested. Which “hERG current change (%, negative = inhibition) at 10uM” value did it give?
**A.** -11.8%

**Q.** How did the “hERG current change (%, negative = inhibition) at 10uM” value turn out when `COc1cccc(-c2nc(C(=O)NCCCN3CCOCC3)cc3c2[nH]c2ccccc23)c1` was run?
**A.** -65.3%

**Q.** For `Cn1c(-c2ccc(Br)cc2)cnc1NCc1cccnc1`, which “hERG current change (%, negative = inhibition) at 10uM” value is on record?
**A.** -41.3%

**Q.** How did the “hERG current change (%, negative = inhibition) at 10uM” value turn out when `CS(=O)(=O)Nc1cccc(C(=O)CC2(O)C(=O)Nc3ccccc32)c1` (centres unmarked) was run?
**A.** 8.15%

**Q.** With `O=C(c1ccc(-c2ccccc2)cc1)C1CCCN(Cc2ccncc2)C1` (centres unmarked) as the compound, how does the “hERG current change (%, negative = inhibition) at 10uM” value read?
**A.** -62.6%

**Q.** For `Cc1ccc(CNC(=O)c2ccc(Cl)c(S(=O)(=O)N3CCCCC3)c2)cc1`, which “hERG current change (%, negative = inhibition) at 10uM” value is on record?
**A.** -27.3%

**Q.** How did the “hERG current change (%, negative = inhibition) at 10uM” value turn out when `O=C(NCCO)/C(=C/c1ccc2c(c1)OCO2)NC(=O)c1ccc(Br)cc1` was run?
**A.** -69.5%

**Q.** Which “hERG current change (%, negative = inhibition) at 10uM” value does the source give for `Cc1cccc(-n2cc(CN(C)Cc3nccn3C)c(-c3cccc(F)c3)n2)c1` here?
**A.** -6.01%

**Q.** `CCOC(=O)Nc1sc(C)c(C)c1C(N)=O` was tested. Which “hERG current change (%, negative = inhibition) at 10uM” value did it give?
**A.** 9.44%

**Q.** For `O=C(c1ccco1)N1CCN(C(c2coc3ccc(Cl)cc3c2=O)c2nnnn2C2CCCC2)CC1` (centres unmarked), which “hERG current change (%, negative = inhibition) at 10uM” value is on record?
**A.** -55.6%

**Q.** For `CN(CCNC(=O)c1cn(C)c2ccc(S(=O)(=O)N(C)C)cc2c1=O)CCc1ccccc1`, which “hERG current change (%, negative = inhibition) at 10uM” value is on record?
**A.** -27.1%

**Q.** With `O=C(CCNC(=O)c1ccc(Cl)cc1)NCCCN1CCOCC1` as the compound, how does the “hERG current change (%, negative = inhibition) at 10uM” value read?
**A.** 4.31%

**Q.** With `Cc1cc(C(=O)OCC(=O)c2cccs2)c2ccccc2n1` as the compound, how does the “hERG current change (%, negative = inhibition) at 10uM” value read?
**A.** 24.1%

**Q.** With `CC(C)NC(=O)C1CCN(C(=O)C(C(=O)c2ccccc2)n2cc(Cl)ccc2=O)CC1` (centres unmarked) as the compound, how does the “hERG current change (%, negative = inhibition) at 10uM” value read?
**A.** 6.17%

**Q.** Which “hERG current change (%, negative = inhibition) at 10uM” value does the source give for `CN(C)S(=O)(=O)c1cc(NC(=O)Cn2ccsc2=N)ccc1Cl.Cl` here?
**A.** -56.3%

**Q.** `O=C(CN1CCCCC1)N/N=C/c1cccc(Cl)c1` was tested. Which “hERG current change (%, negative = inhibition) at 10uM” value did it give?
**A.** -35.6%

**Q.** With `O=C(CCN=C1NS(=O)(=O)c2ccccc21)OCC(=O)c1ccc(F)c(F)c1` as the compound, how does the “hERG current change (%, negative = inhibition) at 10uM” value read?
**A.** 11%

**Q.** How did the “hERG current change (%, negative = inhibition) at 10uM” value turn out when `Cc1cc(NC(=O)CCC(=O)N(Cc2ccco2)C(C(=O)NC2CCCCC2)c2cccs2)no1` (centres unmarked) was run?
**A.** -20.9%

**Q.** With `COc1ccc(C(=O)N/C(=C\c2cccc3ccccc23)C(=O)N2CCN(C)CC2)cc1` as the compound, how does the “hERG current change (%, negative = inhibition) at 10uM” value read?
**A.** -65.6%

**Q.** How did the “hERG current change (%, negative = inhibition) at 10uM” value turn out when `Cc1ccc2cc(C3CC(c4ccco4)=NN3S(C)(=O)=O)c(Cl)nc2c1` (centres unmarked) was run?
**A.** -15%

**Q.** `CCCCC1(C(=O)OC)NC(c2ccc(O)cc2)C2C(=O)N(c3ccccc3)C(=O)C21` (centres unmarked) was tested. Which “hERG current change (%, negative = inhibition) at 10uM” value did it give?
**A.** 2.03%

**Q.** Which “hERG current change (%, negative = inhibition) at 10uM” value does the source give for `CCn1cc(S(=O)(=O)Nc2cc(C)ccc2F)cn1` here?
**A.** 3.63%

**Q.** `CCn1cnc2c(oc3ccccc32)c1=O` was tested. Which “hERG current change (%, negative = inhibition) at 10uM” value did it give?
**A.** 18.3%

**Q.** Which “hERG current change (%, negative = inhibition) at 10uM” value does the source give for `O=C(N1CCN(c2ccccc2)CC1)C1(S(=O)(=O)c2ccc(Cl)cc2)CC1` here?
**A.** -42.1%

**Q.** `Cc1cc(=O)oc(C)c1C(=O)NCCc1ccccc1` was tested. Which “hERG current change (%, negative = inhibition) at 10uM” value did it give?
**A.** 7.49%
